# Data published in PubChem BioAssay.
# Active and inactive are the calls of the source.
# Experiments:
# [1] = system: PRMT1 (protein arginine N-methyltransferase 1); experiment: small molecules binding arginine methyltransferase PRMT1 – biochemical, small-molecule microarray, 635 nm fluorescence, primary screen (AID 1088); conditions: higher = more signal;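 note: binding of Prmt1 protein to compounds spotted on small-molecule microarray slides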
# [2] = growth effects on S. cerevisiae YJM789 – YJM789 clinical isolate, OD600, 24 h, basal, primary screen (AID 1089); conditions: higher = more signal, called active from +8 up or from −8 down;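 note: growth of clinical yeast isolate S. cerevisiae YJM 789 seeded 1000 cells per well; test concentration not given here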
# [3] = S. pombe growth modifiers, basal conditions – strain 972, OD600, 24 h, no modulator, primary screen (AID 1090);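 note: basal condition with compound alone and no growth modifier present; test concentration not given here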; conditions: S. pombe 972 growth, higher = more signal, called active from +8 up or from −8 down
# [4] = budding yeast growth modifiers under rapamycin – strain BY4716, OD600, 96 h, primary screen (AID 1091); note: test concentration not given here; conditions: S. cerevisiae BY4716 + rapamycin, higher = more signal, called active from +8 up or from −8 down
# [5] = target: Torsin-1A-interacting protein 2 (Homo sapiens) (UniProt Q8NFQ8); experiment: small molecules binding lysate-expressed LULL1 – cell lysate, human LULL1 lysate, 635/667 nm fluorescence, primary screen (AID 1092); conditions: small-molecule microarray, hLULL1 lysate binding, 635 nm fluorescence; higher = more signal;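 note: probe is lysate of COS7 cells overexpressing human LULL1; score merges per-feature 667 nm fluorescence with signal-to-noise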
# Sequence of Torsin-1A-interacting protein 2 (Homo sapiens) (Q8NFQ8 whole entry, looked up): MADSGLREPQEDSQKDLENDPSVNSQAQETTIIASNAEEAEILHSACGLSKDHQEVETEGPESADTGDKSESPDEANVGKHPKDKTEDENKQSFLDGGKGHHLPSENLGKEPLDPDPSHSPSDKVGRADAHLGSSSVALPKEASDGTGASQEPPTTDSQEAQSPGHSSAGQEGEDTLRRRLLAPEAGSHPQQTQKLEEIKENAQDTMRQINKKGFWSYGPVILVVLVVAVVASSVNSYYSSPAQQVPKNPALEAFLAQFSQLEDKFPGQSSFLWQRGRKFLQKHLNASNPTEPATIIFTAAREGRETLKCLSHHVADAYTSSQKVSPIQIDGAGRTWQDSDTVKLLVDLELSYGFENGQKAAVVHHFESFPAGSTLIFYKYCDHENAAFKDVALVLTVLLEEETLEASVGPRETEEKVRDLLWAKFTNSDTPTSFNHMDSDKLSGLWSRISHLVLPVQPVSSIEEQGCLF
# [6] = optical density change of DRC41 E. coli – strain DRC41, OD650, 24 h, E. coli filamentation project, primary screen (AID 1093);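 note: MC1000 strain lacking acrAB efflux and sulA so SOS filamentation is blocked; test concentration not given here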; conditions: E. coli DRC41 growth, higher = more signal, called active from +8 up or from −8 down
# [7] = probe aLefty2 binding to arrayed compounds – biochemical, biotinylated probe, 635/667 nm fluorescence, primary screen (AID 1094); conditions: small-molecule microarray, higher = more signal;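 note: score merges spot fluorescence near 667 nm with spot signal-to-noise ratio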
# [8] = system: Noggin (protein binding on small-molecule microarray); experiment: small molecules binding Noggin protein – biochemical, 635/667 nm fluorescence, primary screen (AID 1095); conditions: 635 nm fluorescence, higher = more signal;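 note: score merges 667 nm feature fluorescence with signal to noise over triplicate slides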
# [9] = target: Neurogenic locus notch homolog protein 3 (Homo sapiens) (UniProt Q9UM47); experiment: small molecules binding NOTCH3 protein – biochemical, 635/667 nm fluorescence, primary screen (AID 1096); conditions: small-molecule microarray, 635 nm fluorescence, higher = more signal
# Sequence of Neurogenic locus notch homolog protein 3 (Homo sapiens) (Q9UM47 whole entry, looked up): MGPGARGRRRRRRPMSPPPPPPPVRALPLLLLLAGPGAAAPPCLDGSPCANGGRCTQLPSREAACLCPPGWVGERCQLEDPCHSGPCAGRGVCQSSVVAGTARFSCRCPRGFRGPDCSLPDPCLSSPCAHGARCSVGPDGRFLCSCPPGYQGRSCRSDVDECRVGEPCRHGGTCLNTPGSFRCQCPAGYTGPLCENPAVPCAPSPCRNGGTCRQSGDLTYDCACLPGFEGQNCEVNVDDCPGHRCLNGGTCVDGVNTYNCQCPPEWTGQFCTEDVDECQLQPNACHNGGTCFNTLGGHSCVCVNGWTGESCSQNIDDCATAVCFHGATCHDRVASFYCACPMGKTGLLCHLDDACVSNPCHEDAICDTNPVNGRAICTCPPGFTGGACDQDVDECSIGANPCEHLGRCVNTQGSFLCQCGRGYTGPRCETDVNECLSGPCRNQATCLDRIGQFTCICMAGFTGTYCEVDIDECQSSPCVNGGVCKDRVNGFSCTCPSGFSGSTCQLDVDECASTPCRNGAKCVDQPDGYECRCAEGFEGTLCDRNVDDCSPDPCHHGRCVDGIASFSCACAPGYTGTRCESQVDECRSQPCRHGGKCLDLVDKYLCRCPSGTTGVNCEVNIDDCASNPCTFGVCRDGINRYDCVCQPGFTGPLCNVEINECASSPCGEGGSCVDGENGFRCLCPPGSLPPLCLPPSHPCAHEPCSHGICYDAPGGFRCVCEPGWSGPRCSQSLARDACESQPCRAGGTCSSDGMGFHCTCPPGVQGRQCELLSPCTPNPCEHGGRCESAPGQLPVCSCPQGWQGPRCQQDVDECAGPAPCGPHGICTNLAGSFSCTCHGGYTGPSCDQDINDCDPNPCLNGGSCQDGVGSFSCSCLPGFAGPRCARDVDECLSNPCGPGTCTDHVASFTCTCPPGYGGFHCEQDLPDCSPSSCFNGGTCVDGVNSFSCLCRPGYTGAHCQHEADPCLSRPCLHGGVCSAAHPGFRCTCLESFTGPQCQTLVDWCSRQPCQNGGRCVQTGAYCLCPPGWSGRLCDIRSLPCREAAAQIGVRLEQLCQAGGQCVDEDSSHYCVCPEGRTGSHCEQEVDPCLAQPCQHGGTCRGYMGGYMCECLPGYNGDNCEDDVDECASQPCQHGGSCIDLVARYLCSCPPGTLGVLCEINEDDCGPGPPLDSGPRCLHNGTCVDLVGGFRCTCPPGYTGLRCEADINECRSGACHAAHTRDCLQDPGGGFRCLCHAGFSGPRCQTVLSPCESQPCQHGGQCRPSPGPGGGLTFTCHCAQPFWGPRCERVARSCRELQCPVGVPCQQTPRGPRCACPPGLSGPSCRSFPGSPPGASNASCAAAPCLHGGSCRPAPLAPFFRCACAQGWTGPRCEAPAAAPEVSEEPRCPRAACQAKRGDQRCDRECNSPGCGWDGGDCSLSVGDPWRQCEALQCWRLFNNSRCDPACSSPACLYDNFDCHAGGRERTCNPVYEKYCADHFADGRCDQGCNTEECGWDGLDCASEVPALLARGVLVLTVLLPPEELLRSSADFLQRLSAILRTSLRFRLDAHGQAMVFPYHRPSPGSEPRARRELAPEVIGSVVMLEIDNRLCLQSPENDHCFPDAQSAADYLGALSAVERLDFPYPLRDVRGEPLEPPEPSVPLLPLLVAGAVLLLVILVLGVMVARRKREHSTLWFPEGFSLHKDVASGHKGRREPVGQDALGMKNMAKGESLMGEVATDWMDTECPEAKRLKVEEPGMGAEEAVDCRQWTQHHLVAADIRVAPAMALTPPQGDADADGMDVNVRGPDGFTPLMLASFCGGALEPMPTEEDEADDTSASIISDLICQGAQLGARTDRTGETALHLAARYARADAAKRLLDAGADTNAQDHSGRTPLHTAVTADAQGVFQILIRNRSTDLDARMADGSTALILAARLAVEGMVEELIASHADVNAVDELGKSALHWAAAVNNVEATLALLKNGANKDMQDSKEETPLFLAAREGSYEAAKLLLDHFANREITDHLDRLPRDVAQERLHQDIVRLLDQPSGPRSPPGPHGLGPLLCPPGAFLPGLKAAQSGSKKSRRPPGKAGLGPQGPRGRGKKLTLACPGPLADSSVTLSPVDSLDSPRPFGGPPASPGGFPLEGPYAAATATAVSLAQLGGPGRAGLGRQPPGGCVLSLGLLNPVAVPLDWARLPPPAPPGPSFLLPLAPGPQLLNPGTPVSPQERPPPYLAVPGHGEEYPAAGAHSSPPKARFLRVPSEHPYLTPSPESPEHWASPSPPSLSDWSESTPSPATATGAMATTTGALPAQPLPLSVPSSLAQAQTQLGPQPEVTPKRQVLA
# [10] = probe aEGFR binding to arrayed compounds – biochemical, biotinylated probe, 635/667 nm fluorescence, primary screen (AID 1097); conditions: small-molecule microarray, higher = more signal;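 note: probe is a biotinylated anti-EGFR antibody binding compounds printed on slides; score combines fluorescence near 667 nm and signal to noise of each spot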
# [11] = system: Plasmodium falciparum Sir2 (PF13_0152, Sir2A); experiment: Plasmodium falciparum Sir2A binding compounds – biochemical, small-molecule microarray, 635 nm fluorescence, primary screen (AID 1098); conditions: fluorescence 635 nm, higher = more signal;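 note: score merges spot fluorescence intensity with its signal-to-noise ratio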
# [12] = probe aDKK1 binding to arrayed compounds – biochemical, biotinylated probe, 635/667 nm fluorescence, primary screen (AID 1099); conditions: small-molecule microarray, higher = more signal;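 note: score merges 667nm spot fluorescence with signal to noise across triplicate slides; reference of the scale not given here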
# [13] = probe aCHRDL2 binding to arrayed compounds – biochemical, biotinylated probe, 635/667 nm fluorescence, primary screen (AID 1100); conditions: small-molecule microarray, higher = more signal
# [14] = change in splice reporter luminescence, either direction, cell-based, HEK293, spliceosome inhibition project, primary screen (AID 1101); conditions: HEK293 splicing luciferase reporter, 24 h, higher = more signal, called active from +8 up or from −8 down;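 note: HEK293 cells carrying a splicing-competent luciferase reporter gene; test concentration not given here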
# [15] = target: Fibroblast growth factor 10 (Homo sapiens) (UniProt O15520); experiment: compounds binding fibroblast growth factor 10 – biochemical, small-molecule microarray, 635 nm fluorescence, primary screen (AID 1102); conditions: FGF10 binding, fluorescence 635 nm, higher = more signal
# Sequence of Fibroblast growth factor 10 (Homo sapiens) (O15520 whole entry, looked up): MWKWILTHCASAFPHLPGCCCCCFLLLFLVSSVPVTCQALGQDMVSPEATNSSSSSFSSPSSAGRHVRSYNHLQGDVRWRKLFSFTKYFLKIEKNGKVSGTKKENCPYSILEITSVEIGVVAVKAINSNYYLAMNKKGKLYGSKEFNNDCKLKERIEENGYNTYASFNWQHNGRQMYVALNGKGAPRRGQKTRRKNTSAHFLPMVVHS
# [16] = system: glycogen synthase kinase-3 (GSK3A per assay name; protocol says GSK3B); experiment: compounds binding glycogen synthase kinase-3 – biochemical, small-molecule microarray, 635 nm fluorescence, GSK3A, primary screen (AID 1103); conditions: fluorescence 635 nm, higher = more signal; note: the record names both GSK3A and GSK3B
# [17] = target: Epidermal growth factor receptor (Homo sapiens) (UniProt P00533); experiment: compounds binding epidermal growth factor receptor – biochemical, small-molecule microarray, 635 nm fluorescence, primary screen (AID 1104); conditions: EGFR binding, higher = more signal;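 note: score merges 667 nm emission intensity with spot signal to noise over triplicate slides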
# Sequence of Epidermal growth factor receptor (Homo sapiens) (P00533 whole entry, looked up): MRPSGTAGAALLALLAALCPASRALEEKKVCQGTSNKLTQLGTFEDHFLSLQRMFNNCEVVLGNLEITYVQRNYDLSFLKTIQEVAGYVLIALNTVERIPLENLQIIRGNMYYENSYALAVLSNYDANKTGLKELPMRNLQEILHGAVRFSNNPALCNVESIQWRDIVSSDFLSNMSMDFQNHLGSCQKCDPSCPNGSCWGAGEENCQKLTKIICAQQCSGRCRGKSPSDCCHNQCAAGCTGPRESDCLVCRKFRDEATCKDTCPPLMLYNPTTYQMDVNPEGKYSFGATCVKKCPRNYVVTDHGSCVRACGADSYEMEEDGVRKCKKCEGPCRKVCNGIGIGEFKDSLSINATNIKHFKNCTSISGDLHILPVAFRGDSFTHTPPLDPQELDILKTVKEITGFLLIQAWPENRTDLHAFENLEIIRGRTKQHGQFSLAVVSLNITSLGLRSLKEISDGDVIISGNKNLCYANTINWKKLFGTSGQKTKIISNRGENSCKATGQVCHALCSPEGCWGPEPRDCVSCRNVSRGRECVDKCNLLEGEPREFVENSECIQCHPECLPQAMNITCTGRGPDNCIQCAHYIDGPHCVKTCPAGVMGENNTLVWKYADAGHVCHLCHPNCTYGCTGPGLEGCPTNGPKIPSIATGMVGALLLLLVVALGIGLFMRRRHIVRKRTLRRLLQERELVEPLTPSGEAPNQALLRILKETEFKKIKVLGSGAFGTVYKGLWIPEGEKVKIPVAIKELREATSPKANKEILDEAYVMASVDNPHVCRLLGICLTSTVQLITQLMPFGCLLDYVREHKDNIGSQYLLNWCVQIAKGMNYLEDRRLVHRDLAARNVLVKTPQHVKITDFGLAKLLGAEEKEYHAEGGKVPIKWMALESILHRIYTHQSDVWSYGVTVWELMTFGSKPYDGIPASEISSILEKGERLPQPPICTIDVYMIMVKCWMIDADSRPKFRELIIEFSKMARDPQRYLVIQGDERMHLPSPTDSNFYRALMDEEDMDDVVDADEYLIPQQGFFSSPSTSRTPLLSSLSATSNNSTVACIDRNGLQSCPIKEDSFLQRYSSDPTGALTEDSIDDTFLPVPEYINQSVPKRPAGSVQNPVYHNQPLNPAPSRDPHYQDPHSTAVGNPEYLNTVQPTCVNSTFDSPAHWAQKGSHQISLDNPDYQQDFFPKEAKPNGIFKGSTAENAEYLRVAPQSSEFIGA
# [18] = target: Follistatin-related protein 3 (Homo sapiens) (UniProt O95633); experiment: compounds binding follistatin-related protein 3 – biochemical, small-molecule microarray, 635 nm fluorescence, primary screen (AID 1105); conditions: FSTL3 binding, higher = more signal;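 note: score merges emission near 667 nm and signal to noise per printed spot across three slides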
# Sequence of Follistatin-related protein 3 (Homo sapiens) (O95633 whole entry, looked up): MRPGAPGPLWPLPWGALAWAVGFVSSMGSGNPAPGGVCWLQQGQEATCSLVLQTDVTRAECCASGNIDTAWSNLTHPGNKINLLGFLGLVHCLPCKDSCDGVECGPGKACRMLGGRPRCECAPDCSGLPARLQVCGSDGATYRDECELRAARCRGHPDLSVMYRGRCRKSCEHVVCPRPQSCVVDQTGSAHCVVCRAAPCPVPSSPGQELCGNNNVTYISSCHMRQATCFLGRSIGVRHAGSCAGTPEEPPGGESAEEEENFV
# [19] = target: Dickkopf-related protein 1 (Homo sapiens) (UniProt O94907); experiment: small molecules binding DKK1 protein – biochemical, small-molecule microarray, 635 nm fluorescence scan, primary screen (AID 1106); conditions: higher = more signal;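 note: score merges emission near 667 nm with signal to noise over three replicate slides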
# Sequence of Dickkopf-related protein 1 (Homo sapiens) (O94907 whole entry, looked up): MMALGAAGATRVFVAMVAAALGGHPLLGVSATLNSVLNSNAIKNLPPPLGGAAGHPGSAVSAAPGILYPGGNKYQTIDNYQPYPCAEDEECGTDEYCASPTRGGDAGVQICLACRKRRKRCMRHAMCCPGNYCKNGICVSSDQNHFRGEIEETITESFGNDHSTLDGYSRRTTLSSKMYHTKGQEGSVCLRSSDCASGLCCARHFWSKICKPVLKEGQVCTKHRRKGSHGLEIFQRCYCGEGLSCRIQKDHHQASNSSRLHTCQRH
# [20] = system: Inhibin beta A chain (activin A); experiment: small molecules binding activin A – biochemical, small-molecule microarray, 635 nm fluorescence scan, primary screen (AID 1107); conditions: INHBA, higher = more signal;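 note: mouse activin A protein probed at 4.33 µg/mL on printed slides; score merges bound-protein fluorescence near 667 nm with spot signal-to-noise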
compound,measurement,setting,value
COC(=O)c1ccc(OC)c(/C=C\CC(OC(=O)c2ccncc2)c2ccccc2)c1 (stereo not given),composite z-score,[1],0.264
same,z-score,[2],-2.64 (inactive)
same,z-score,[3],-2.43 (inactive)
same,z-score,[4],-0.0389 (inactive)
same,composite z-score,[5],0.179
same,z-score,[6],1.27 (inactive)
same,composite z-score,[7],-0.0851
same,composite z-score,[8],0.66
same,composite z-score,[9],0.0482
same,composite z-score,[10],-0.0286
same,composite z-score,[11],-0.475
same,composite z-score,[12],-0.367
same,composite z-score,[13],-0.43
same,z-score,[14],-2.07 (inactive)
same,composite z-score,[15],0.377
same,composite z-score,[16],0.058
same,composite z-score,[17],1.09
same,composite z-score,[18],0.891
same,composite z-score,[19],0.631
same,composite z-score,[20],1.61
CC(C)(C)OC(=O)CC[C@]1(C(N)=O)N=C(c2ccc(OCCCO)cc2)O[C@H]1c1ccccc1N=[N+]=[N-],composite z-score,[1],0.138
same,z-score,[2],1.37 (inactive)
same,z-score,[3],0.138 (inactive)
same,z-score,[4],0.467 (inactive)
same,composite z-score,[5],2.75
same,z-score,[6],0.626 (inactive)
same,composite z-score,[7],0.0598
same,composite z-score,[8],-0.165
same,composite z-score,[9],0.206
same,composite z-score,[10],0.141
same,composite z-score,[11],0.793
same,composite z-score,[12],0.929
same,composite z-score,[13],0.975
same,z-score,[14],-1.24 (inactive)
same,composite z-score,[15],1.5
same,composite z-score,[16],-0.0657
same,composite z-score,[17],-0.204
same,composite z-score,[18],0.0699
same,composite z-score,[19],-0.307
same,composite z-score,[20],1.23
COc1cccc(C)c1NC(=O)O[C@H]1[C@H](OC(=O)Nc2ccccc2-c2ccccc2)[C@@H](OC(=O)Nc2ccccc2-c2ccccc2)[C@@H](OC)O[C@@H]1CO,composite z-score,[1],1.53
same,z-score,[2],3.84 (inactive)
same,z-score,[3],2.59 (inactive)
same,z-score,[4],3.5 (inactive)
same,composite z-score,[5],3.54
same,z-score,[6],-0.692 (inactive)
same,composite z-score,[7],0.0426
same,composite z-score,[8],1.36
same,composite z-score,[9],0.542
same,composite z-score,[10],0.0059
same,composite z-score,[11],1.3
same,composite z-score,[12],0.629
same,composite z-score,[13],0.573
same,z-score,[14],0.152 (inactive)
same,composite z-score,[15],1.4
same,composite z-score,[16],1.1
same,composite z-score,[17],0.316
same,composite z-score,[18],1.43
same,composite z-score,[19],0.244
same,composite z-score,[20],0.601
[N-]=[N+]=Nc1ccccc1C[C@@]1(C(=O)NCc2ccccc2)N=C(c2ccc(OCCCO)cc2)O[C@@H]1c1ccccc1,composite z-score,[1],1.54
same,z-score,[2],-1.27 (inactive)
same,z-score,[3],0.326 (inactive)
same,z-score,[4],5.57 (inactive)
same,composite z-score,[5],3.02
same,z-score,[6],0.594 (inactive)
same,composite z-score,[7],0.271
same,composite z-score,[8],0.922
same,composite z-score,[9],1.03
same,composite z-score,[10],0.1
same,composite z-score,[11],1.22
same,composite z-score,[12],0.95
same,composite z-score,[13],1.03
same,z-score,[14],-0.0448 (inactive)
same,composite z-score,[15],1.14
same,composite z-score,[16],1.29
same,composite z-score,[17],0.165
same,composite z-score,[18],1.06
same,composite z-score,[19],0.313
same,composite z-score,[20],0.838
COC(=O)[C@@]1(Cc2ccc(F)cc2)[C@H]2c3cc(C(=O)N(C)C)n(CCF)c3C[C@H]2CN1C(=O)c1ccccc1,composite z-score,[1],-0.0162
same,z-score,[2],-2.02 (inactive)
same,z-score,[3],0.287 (inactive)
same,z-score,[4],-0.318 (inactive)
same,composite z-score,[5],2.35
same,z-score,[6],1.25 (inactive)
same,composite z-score,[7],0.265
same,composite z-score,[8],0.104
same,composite z-score,[9],-0.0282
same,composite z-score,[10],-0.0896
same,composite z-score,[11],-0.0822
same,composite z-score,[12],0.9
same,composite z-score,[13],0.987
same,z-score,[14],-1.66 (inactive)
same,composite z-score,[15],0.295
same,composite z-score,[16],0.139
same,composite z-score,[17],-0.0604
same,composite z-score,[18],-0.0956
same,composite z-score,[19],-0.256
same,composite z-score,[20],0.856
O=C1O[C@H](c2ccccc2)[C@H](c2ccccc2)N2[C@H]1[C@@H](C(=O)N1CCCCCCC1)[C@]1(C(=O)Nc3ccc(C#CCCO)cc31)[C@H]2c1ccc(O)cc1,composite z-score,[1],1.54
same,z-score,[2],0.6 (inactive)
same,z-score,[3],-0.36 (inactive)
same,z-score,[4],1.45 (inactive)
same,composite z-score,[5],5.04
same,z-score,[6],2.08 (inactive)
same,composite z-score,[7],1.78
same,composite z-score,[8],0.731
same,composite z-score,[9],1.02
same,composite z-score,[10],1.38
same,composite z-score,[11],2.11
same,composite z-score,[12],2.97
same,composite z-score,[13],1.72
same,z-score,[14],-0.547 (inactive)
same,composite z-score,[15],1.67
same,composite z-score,[16],1.47
same,composite z-score,[17],1.99
same,composite z-score,[18],1.74
same,composite z-score,[19],2.7
same,composite z-score,[20],1.96
